# Measured values published in PubChem BioAssay.
# Active and inactive are the calls of the source.
# What was measured:
# [1] = target: Albumin (Bos taurus) (UniProt P02769); assay: compounds binding labelled BSA control protein – biochemical, small-molecule microarray, Alexa647 label, 635/667 nm fluorescence, artefact control for SMM control protein annotation, profiling panel (AID 1118); conditions: BSA-A647 binding, fluorescence 635 nm, higher = more signal;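 note: score merges 667 nm emission intensity and signal-to-noise per printed compound spot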
# [2] = probe aXIP binding to arrayed compounds – biochemical, NeuroSMM set, 635/667 nm fluorescence, primary screen (AID 1119); conditions: small-molecule microarray, higher = more signal, called active from +8 up or from −8 down;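 note: probe is the protein aXip251-270 applied at 1 µg/mL to compound-printed slides; binding of probe to printed compounds measured as 667 nm fluorescence plus signal to noise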
# [3] = probe aNOTCH3 binding on compound microarray – biochemical, small-molecule microarray, 635/667 nm fluorescence, primary screen (AID 1120); conditions: higher = more signal;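 note: probe is a biotin-tagged antibody raised against NOTCH3 rather than NOTCH3 protein; score merges spot fluorescence near 667 nm with spot signal to noise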
# [4] = probe aNOTCH2 binding on compound microarray – biochemical, small-molecule microarray, 635/667 nm fluorescence, primary screen (AID 1121); conditions: higher = more signal;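 note: score merges feature fluorescence read at 667 nm with its signal to noise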
# [5] = target: Carbonic anhydrase 2 (Homo sapiens) (UniProt P00918); assay: compounds binding carbonic anhydrase 2 – biochemical, small-molecule microarray, Alexa647-labelled CAII, profiling panel (AID 1122); conditions: CAII-A647 binding fluorescence, higher = more signal
# [6] = COS7 lysate on small-molecule microarray, probe aHis, 635 nm (AID 1123); conditions: COS7 cell lysate, fluorescence, higher = more signal;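 note: z-score combines 667nm fluorescence intensity with signal-to-noise per printed compound spot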
# [7] = probe aLAP1 signal on lysate-treated microarray – cell lysate, small-molecule microarray, COS7 lysate, primary screen (AID 1124); conditions: probe aLAP1, fluorescence, higher = more signal;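 note: lysate comes from COS7 cells expressing LAP1 and is applied at 0.3 µg/mL; score merges spot fluorescence near 667 nm with signal-to-noise over triplicate slides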
# [8] = system: Sam68 (KHDRBS1); assay: compounds binding KHDRBS1 protein – biochemical, small-molecule microarray, 635 nm fluorescence, primary screen (AID 1125); conditions: higher = more signal;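 note: score merges 667 nm channel intensity with signal to noise over triplicate slides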
# [9] = system: Chordin-like protein 2 (CHRDL2); assay: compounds binding chordin-like 2 – biochemical, small-molecule microarray, 635 nm fluorescence, primary screen (AID 1126); conditions: fluorescence 635 nm, higher = more signal;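 note: printed compound slides probed with Chrdl2 protein at 4 µg/mL for 1 h at 4 C; score merges 667 nm emission intensity with signal to noise over three replicate slides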
# [10] = target: Concanavalin-A (Canavalia ensiformis) (UniProt P02866); assay: compounds binding concanavalin A lectin – biochemical, small-molecule microarray, Alexa647 label, 635 nm, artefact control for SMM control protein annotation, primary screen (AID 1127); conditions: ConA-A647 binding fluorescence, higher = more signal;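 note: z combines 667 nm emission intensity with signal-to-noise across three replicate slides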
# Chain of Concanavalin-A (Canavalia ensiformis) (P02866 whole entry, looked up): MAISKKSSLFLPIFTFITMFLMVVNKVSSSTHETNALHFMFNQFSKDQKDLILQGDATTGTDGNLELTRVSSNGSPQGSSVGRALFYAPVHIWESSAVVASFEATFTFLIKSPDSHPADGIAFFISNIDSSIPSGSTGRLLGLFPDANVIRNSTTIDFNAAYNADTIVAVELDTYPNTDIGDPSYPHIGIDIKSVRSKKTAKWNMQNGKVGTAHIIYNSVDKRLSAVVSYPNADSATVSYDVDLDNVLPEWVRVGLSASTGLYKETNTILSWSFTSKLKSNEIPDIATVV
# Chain of Albumin (Bos taurus) (P02769 whole entry, looked up): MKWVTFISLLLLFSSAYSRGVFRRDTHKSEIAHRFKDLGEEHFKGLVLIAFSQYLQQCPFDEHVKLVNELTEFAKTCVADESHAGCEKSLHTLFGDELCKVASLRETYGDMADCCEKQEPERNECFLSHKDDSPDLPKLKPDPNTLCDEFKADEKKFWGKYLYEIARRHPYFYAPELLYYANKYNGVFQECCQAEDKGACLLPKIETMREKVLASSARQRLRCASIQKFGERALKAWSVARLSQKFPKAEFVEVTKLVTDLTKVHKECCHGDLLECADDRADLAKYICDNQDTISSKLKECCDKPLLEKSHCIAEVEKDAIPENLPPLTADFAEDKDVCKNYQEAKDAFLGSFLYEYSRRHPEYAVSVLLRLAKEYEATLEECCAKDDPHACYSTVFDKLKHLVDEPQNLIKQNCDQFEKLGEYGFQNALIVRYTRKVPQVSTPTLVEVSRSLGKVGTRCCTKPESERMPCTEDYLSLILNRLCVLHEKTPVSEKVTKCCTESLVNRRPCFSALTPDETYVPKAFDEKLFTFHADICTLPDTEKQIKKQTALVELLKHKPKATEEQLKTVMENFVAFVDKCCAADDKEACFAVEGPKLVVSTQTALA
SMILES,composite z-score [1],composite Z-score [2],composite z-score [3],composite z-score [4],composite z-score [5],composite z-score [6],composite z-score [7],composite z-score [8],composite z-score [9],composite z-score [10]
C=C(CCCC)C(=O)CC[C@H](OC(=O)c1cccnc1)c1ccccc1OCCO,0.287,1.71 (inactive),-0.0345,-0.161,0.268,0.232,0.259,-0.546,0.335,0.277
C[C@@H]1ON(c2cccc(C(=O)OC(C)(C)C)c2)[C@H](c2ccc(Br)cc2)[C@H]1C(=O)N1C(=O)OC[C@H]1Cc1ccccc1,0.0512,0.0724 (inactive),0.0325,-0.0454,0.133,1.2,0.261,1.21,0.52,1.09
CC(C)(C)OC(=O)CC[C@]1(C(=O)NCC(O)CO)COC(c2ccc(OCCCO)cc2)=N1 (stereo not given in full),0.693,0.0333 (inactive),0.0425,-0.106,0.828,2.68,-0.45,0.949,-1.53,0.504
CN(C)CCCNC(=O)[C@@]1(c2ccc([N+](=O)[O-])cc2)CC(=O)N(C2CCCCC2)[C@@H]1c1ccc(CO)cc1,0.611,-0.14 (inactive),-0.0795,-0.146,0.395,1.68,-0.0291,0.819,-0.357,0.282
[N-]=[N+]=Nc1ccccc1C[C@@]1(C(=O)NCCN2CCOCC2)N=C(c2ccc(OCCCO)cc2)O[C@@H]1c1ccccc1,0.831,0.255 (inactive),0.144,-0.221,0.468,2.87,0.872,1.3,-0.11,1.11
O=C1C2C=CC(C(O)C(c3ccccc3)c3ccccc3)N(n3cnnc3)C2C(=O)N1Cc1ccccc1 (stereo not given),0.057,0.0479 (inactive),0.116,-0.0294,0.635,2.61,0.599,1.3,0.121,1.07
C=CC[C@]12N=C(c3ccc(OCCCO)cc3)O[C@H]1c1ccccc1N(Cc1ccccc1)C2=O,-0.0059,1.2 (inactive),0.0225,-0.078,0.669,2.12,0.38,0.98,0.317,0.385
CCCCC(O)C1C=CC2C(=O)N(c3ccccc3)C(=O)C2N1Nc1ccccc1F (stereo not given),0.8,1.54 (inactive),0.378,0.387,0.747,2.54,0.439,1.12,0.0354,1.13
CCCCCN1CC=CC23O[C@@H]4/C=C\CCCOC(=O)C4[C@H]2C(=O)N(C(CO)C(C)C)[C@@H]3C1=O (stereo not given in full),1,0.586 (inactive),-0.139,-0.14,0.819,-0.168,-0.12,-0.656,-0.718,-0.574
O=C(C1N=C(c2ccc(OCCCO)cc2)N(c2ccccc2)O1)N1CCOCC1 (stereo not given),0.709,0.0285 (inactive),0.237,-0.0843,0.557,1.54,0.255,1.32,-0.114,0.488
CCOC(=O)C=Cc1cc([N+](=O)[O-])ccc1O,-0.307,-0.26 (inactive),0.0209,-0.0162,0.802,0.751,0.422,0.471,-1.26,-0.0123
Cc1ccc(S[C@]2(C(=O)NC3CC3)CC(=O)N(C3Cc4ccccc4C3)[C@@H]2c2ccc(CO)cc2)cc1,0.79,0.157 (inactive),-0.161,0.016,0.628,1.81,0.845,0.963,-0.759,0.356
COC(=O)[C@@]1(Cc2ccccc2)[C@H]2c3cc(C(=O)N4CCCC4)n(Cc4nc5ccccc5[nH]4)c3C[C@H]2CN1C(=O)c1ccccc1,1.03,0.579 (inactive),0.537,0.404,0.653,3.34,0.988,1.3,-0.72,0.912
COc1ccc([Si](C)(C)[C@H]2[C@H](CCn3cc([C@H](O)c4ccccc4)nn3)O[C@@]3(C(=O)N(Cc4cccc(N5CCOC5=O)c4)c4ccccc43)[C@@H]2C)cc1,-0.0478,-0.01 (inactive),-0.0068,-0.301,0.0191,0.178,-0.49,1.07,0.528,0.958
C=CCNC(=O)[C@@H]1[C@H]2C(=O)O[C@H](c3ccccc3)[C@H](c3ccccc3)N2[C@H](c2ccccc2OCCO)[C@@]12C(=O)N(C(=O)OCCOC)c1ccc(C#CCNC(N)=O)cc12,0.79,-0.105 (inactive),0.184,-0.0772,0.247,1.47,0.546,1.32,-0.182,0.959
COCC(=C=CC[C@@H](O)c1ccccc1OCCO)C[C@@H](O)c1cc(Cl)cc(Cl)c1O,0.641,0.103 (inactive),0.129,-0.14,0.38,1.24,0.822,1.3,0.476,1.08
COC(=O)c1c(CC[C@@H](CO)NC(=O)N2CCC[C@H]2Cn2cc(-c3ccccn3)nn2)oc(C(C)=O)c1C(=O)OC,0.453,0.294 (inactive),-0.118,-0.171,0.428,0.043,0.274,0.882,-0.394,0.419
COCCOC(=O)N1C(=O)[C@@]2(c3cc(C#CCNC(N)=O)ccc31)[C@H](C(=O)NC[C@H](O)c1ccccc1)[C@H]1C(=O)O[C@H](c3ccccc3)[C@H](c3ccccc3)N1[C@@H]2c1ccccc1OCCO,0.509,0.529 (inactive),0.411,0.0156,0.296,1.28,0.854,1.28,0.209,1.01
COc1cc2c(cc1O)C=[N+](Cc1cccc(OC(F)(F)F)c1)CC2,0.828,0.0714 (inactive),-0.0879,-0.172,0.61,-0.784,0.173,-0.933,0.156,-0.27
COc1ccc(NN2C(C(O)c3ccc([N+](=O)[O-])cc3)C=CC3C(=O)N(C4CCCCC4)C(=O)C32)cc1 (stereo not given),0.424,0.601 (inactive),0.178,-0.115,0.561,1.48,-0.0699,1.23,-0.261,0.505
O=C1OCCC/C=C\[C@H]2OC34C=CCN(CCN5CCOCC5)C(=O)[C@H]3N(CCCO)C(=O)[C@@H]4C12 (stereo not given in full),-0.843,0.546 (inactive),-0.182,-0.178,0.888,3.72,1.6,-0.284,-0.575,0.167
CC(C)C[C@@H]1NC(=O)[C@@H]2C[C@H](C(=O)NCCCCCN)[C@H](c3cccc(OCCO)c3)N2C1=O,1.02,0.425 (inactive),0.0992,-0.17,0.813,1.03,1.16,0.839,0.0186,1.2
COc1ccc([Si](C)(C)[C@H]2[C@H](CC(=O)N3CCC[C@H]3CO)O[C@@]3(C(=O)N(Cc4cccc(N5C(=O)c6cccc7cccc5c67)c4)c4ccccc43)[C@@H]2C)cc1,0.416,0.488 (inactive),0.143,-0.0745,0.346,1.53,0.0595,1.04,0.956,1.1
C=C(CCCC)C(=O)CC[C@@H](OC(=O)c1cccnc1)c1ccc(CO)o1,0.477,-0.261 (inactive),0.205,-0.127,0.618,0.28,0.194,1.31,0.844,1.02
CN(C)CCCNC(=O)[C@@]1(C)c2ccccc2C(=O)N(Cc2cc(F)cc(C(F)(F)F)c2)[C@H]1c1ccc(CO)cc1,0.56,0.101 (inactive),-0.159,-0.0895,0.769,-0.065,0.457,0.303,-1.66,-0.282
CCCCc1cn(C[C@H](Cc2ccccc2)NC(=O)N[C@H](CO)CCc2oc(C(C)=O)c(C(=O)OC)c2C(=O)OC)nn1,0.25,0.119 (inactive),0.328,-0.12,0.151,0.607,0.0969,1.25,0.756,0.859
CC(C)(C)OC(=O)CC[C@@]1(C(=O)NCC(O)CO)N=C(c2ccc(OCCCO)cc2)O[C@@H]1c1ccccc1N=[N+]=[N-] (stereo not given in full),0.866,0.559 (inactive),0.183,0.0083,0.741,3.53,0.537,1.16,-0.121,1.2
NC(=O)[C@@H]1[C@H]2C(=O)O[C@H](c3ccccc3)[C@H](c3ccccc3)N2[C@H](c2ccc(O)cc2)[C@@]12C(=O)Nc1ccc(C#CC3(O)CCCCCC3)cc12,-0.425,0.339 (inactive),-0.15,-0.175,0.792,0.514,-0.107,-0.427,-0.571,-0.107
CN(C)C(=O)[C@@]1(Cc2ccccc2CN=[N+]=[N-])N=C(c2ccc(OCCCO)cc2)O[C@H]1c1ccccc1,0.722,-0.797 (inactive),0.103,0.112,0.277,2.69,0.624,1.28,-0.285,0.749
